High-throughput results: PubChem BioAssay, several laboratories
Rows were chosen to be rich in hits. Some 4.2% of all compounds tested hit in one or more screens of this group.
Wnt act = Wnt/beta-catenin pathway activators, primary screen, cell-based, plate reader, single point; Wnt/beta-catenin reporter cell assay, activator; AID 743398, 2014; activation, % at 9.35 µM; 300,000 tested, 1.2% active; in the data active means activation above about 30%, passing the limit was not always enough; inconclusive means no clear call, values can overlap the other calls
DAX1 inh = DAX1 (NR0B1) inhibitors on StAR promoter, primary screen, cell-based, luminescence, SF-1 (NR5A1), full-length DAX-1; HEK293T StAR-luciferase reporter, SF-1/DAX-1 repression relief; inhibition, % at 6.8 µM; 370,000 tested, 1.1% active; AID 652010, 2013;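 active means inhibition above the mean over all tested compounds plus 3 SD, cut at about 3.6% in these data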;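 further: higher inhibition means more luminescence from relief of DAX-1 repression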
esBAF inh = Bmi1 luciferase reporter increase in mESCs, primary screen, esBAF inhibitor project, mouse ES cells, Bmi1 luciferase knock-in, single point | 350,000 tested, 2% active | reporter increase, % at 12.5 µM | AID 602393, 2012 | 24 h; 100% = twice the neutral-well signal; in the data active means activation above about 40%; inconclusive means no clear call, values can overlap the other calls;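 further: a rise in the Bmi1 reporter signal indicates esBAF inhibition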
hcDAF12 agonist = H. contortus DAF-12 nuclear receptor activators, primary screen, cell-based, luminescence, HEK293, lit1-tk-luc reporter; HEK293 hcDAF-12 lit1-tk-luc reporter; 0% DMSO, 100% Δ7-dafachronic acid; activation, % at 6.8 µM; 370,000 tested, 1.4% active; AID 652067, 2013;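 active means activation above the mean of all tested compounds plus 3 SD, cut at about 5.5% in these data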
ssDAF-12 act = S. stercoralis DAF-12 nuclear receptor activators, primary screen, cell-based, luminescence, HEK293, GRIP1 co-expression, lit1-tk-luc. Nuclear hormone receptor DAF-12 (Strongyloides stercoralis). HEK293 ssDAF-12/GRIP1 lit1-tk-luc reporter; % of 3 µM dafachronic acid response. activation, % at 6.8 µM. 370,000 tested, 1% active. AID 652126, 2013;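 active means activation above the mean over all tested compounds plus 3 SD, cut at about 0.9% in these data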
hgDAF12 agonist = H. glycines DAF-12 receptor agonists, primary screen, cell-based, luminescence, HEK293, GAL4 fusion, UAS-luciferase | HEK293 GAL4-hgDAF12 UAS-luciferase reporter, agonist luminescence; normalized to butyrate control | activation, % at 6.8 µM | 370,000 tested, 1.8% active;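 active means activation above a cutoff set at the mean of all screened compounds plus 3 SD, cut at about 10% in these data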
A number is an active result; . = inactive; ? = inconclusive; / = no result given.

SMILES	Wnt act	DAX1 inh	esBAF inh	hcDAF12 agonist	ssDAF-12 act	hgDAF12 agonist
NCCc1c(C(=O)O)[nH]c2ccc([N+](=O)[O-])cc12	.	.	.	.	.	.
C[C@@H]1CCCCO[C@@H](CN(C)C(=O)NC2CCCCC2)[C@H](C)CN([C@@H](C)CO)C(=O)c2cc(NC(=O)C3CCCCC3)ccc2O1	/	/	.	/	/	/
Cc1cccc(C(=O)OCC(=O)c2ccc3c(c2)OCO3)c1O	57	3.9	.	.	.	.
CNC(=S)NNC(=O)c1oc2nc(-c3ccccc3)cc(C)c2c1N	.	.	/	6.1	.	.
Cc1ccc(C)c(OCC(=O)Nc2cccc(C(=O)O)c2)c1C	37	.	?	.	.	.
COc1ncccc1-c1nnn(-c2ccc(Cl)c(Cl)c2)n1	39	.	88	.	.	.
O=[N+]([O-])c1ccc(Nc2ccc3ccccc3c2)nc1	.	.	95.6	.	.	11.1
Cc1noc(C)c1S(=O)(=O)Nc1ccc2c(c1)CC(=O)N([C@@H](C)CO)C[C@@H](C)[C@H](CN(C)Cc1ccc(C(=O)Nc3ccccc3N)cc1)O2	/	/	.	/	/	/
CC1NC(=O)c2cc3ccccc3cc2-n2c1nc1ccc(F)cc1c2=O (stereo unspecified)	.	.	.	6.2	.	.
Cc1cccc(C2c3[nH]c4ccccc4c3CCN2C(=O)Cc2n[nH]c(C)n2)n1 (stereo unspecified)	/	.	/	.	1.5	.
CO[C@H]1CN(C)C(=O)c2cc(NC(=O)NC(C)C)ccc2OC[C@H](C)N(Cc2ccc(-c3ccccn3)cc2)C[C@@H]1C	/	/	142.1	/	/	/
O=C(c1cc2cc(Cl)ccc2[nH]1)N1CCN(C(=O)c2ccco2)CC1	.	.	.	5.9	.	.
C[C@H](CO)N1C[C@H](C)[C@H](CN(C)C(=O)NC2CCCCC2)Oc2ccc(NC(=O)Cc3ccccc3)cc2CC1=O	/	/	.	/	/	/
C[C@@H]1CN([C@@H](C)CO)C(=O)Cc2cc(NC(=O)Nc3ccc(C(F)(F)F)cc3)ccc2O[C@H]1CN(C)C(=O)Nc1cccc2ccccc12	/	/	.	/	/	/
COc1ccc(SCC(=O)Nc2ccc(N3CCN(C)CC3)c(F)c2)cc1	.	.	/	.	.	.
O=C(CSCC(=O)N1CCCCC1)Nc1nc(-c2ccc(Cl)s2)cs1	.	.	.	.	.	.
C[C@@H]1CCCCO[C@H](CN(C)Cc2ccc3c(c2)OCO3)[C@H](C)CN([C@H](C)CO)C(=O)c2cc(NC(=O)Nc3ccc(F)cc3)ccc2O1	/	/	.	/	/	/
C[C@@H]1CN([C@H](C)CO)C(=O)c2cc(C#CC3CCCCC3)cnc2O[C@H]1CN(C)Cc1cncnc1	/	/	.	/	/	/
CCC(=O)N1CCc2nc(-c3ccccc3)sc2C1	.	.	46.3	.	.	.
Cc1ccc(-c2nnc(-c3ccccc3)o2)cc1	/	.	/	.	.	11.5
C[C@H](CO)N1C[C@H](C)[C@@H](CN(C)Cc2ccc3c(c2)OCO3)OCCCC[C@H](C)Oc2ccc(NC(=O)Nc3ccc(F)cc3)cc2C1=O	/	/	.	/	/	/
COCC#Cc1cnc2c(c1)C(=O)N([C@H](C)CO)C[C@H](C)[C@@H](CN(C)Cc1ccccc1F)O2	/	/	.	/	/	/
O=[N+]([O-])c1ccc(/C=N/N2CCCCC2)cc1	.	.	77	.	.	.
COc1cc(C(=O)NNC(=O)C2CCC2)cc(OC)c1OC	.	.	.	.	.	.
COCC(=O)Nc1ccc2c(c1)C(=O)N(C)[C@@H]1CC[C@H](CC(=O)NCc3ccc(OC)cc3)O[C@H]1CO2	/	/	.	/	/	/
SMILES	Wnt act	DAX1 inh	esBAF inh	hcDAF12 agonist	ssDAF-12 act	hgDAF12 agonist
CCN(C(=O)COC(=O)Cc1c[nH]c2ccccc12)C1CCS(=O)(=O)C1 (stereo unspecified)	.	.	.	6.1	1.2	.
O=C(Cc1ccccc1[N+](=O)[O-])NCCCc1ccccc1	.	.	.	.	.	.
CCOc1ccc2nc(NC(=O)CSc3nc(SC)ns3)sc2c1	.	.	.	6.1	.	.
O=C(O)CN1C(=O)/C(=C\c2ccc(OC(=O)c3ccco3)cc2)SC1=S	33.5	.	/	.	.	.
CNc1ccc(/C=C2\COc3ccccc3C2=O)cc1[N+](=O)[O-]	/	.	49	.	.	.
CCS(=O)(=O)Nc1ccc2c(c1)C(=O)N(C)C[C@H](OC)[C@H](C)CN(Cc1ccccn1)[C@H](C)CO2	/	/	.	/	/	/
Cc1cc(C)cc(NC(=O)c2nnn(Cc3cc(C)ccc3C)c2N)c1	/	/	.	/	/	/
COc1ccc(-c2nc3ccc(C)cn3c2NCc2ccc3c(c2)OCO3)cc1	?	.	.	.	.	.
C=CCN=C1NC(CCc2ccccc2)C(C(=O)OC)=C(C)N1Cc1cccc(C(F)(F)F)c1 (stereo unspecified)	.	.	/	.	1.5	.
C[C@H]1CCCCO[C@H](CN(C)C(=O)Nc2ccc(F)cc2)[C@@H](C)CN([C@@H](C)CO)C(=O)c2cc(NC(=O)c3ccccc3)ccc2O1	/	/	.	/	/	/
CCOc1ccccc1NC(=S)Nc1ncccc1C	.	.	.	.	.	.
COc1ccc(CN(C)C[C@H]2Oc3ccc(NC(=O)Nc4ccc5c(c4)OCO5)cc3C(=O)N([C@@H](C)CO)C[C@@H]2C)cc1	/	/	.	/	/	/
CCC(=O)Nc1ccc2c(c1)C(=O)N(C)[C@@H]1CC[C@@H](CC(=O)O)O[C@@H]1CO2	/	/	.	/	/	/
O=C(c1cc(-c2cccc(Cl)c2)on1)N1CCCCCC1	.	.	62.6	.	.	.
C=CCc1ccc(OCCCCOc2ccc(C(=O)O)cc2)c(OC)c1	.	.	/	.	3.8	.
O=C(C[C@@H]1CC[C@H]2[C@@H](COC[C@H](O)CN2S(=O)(=O)c2ccccc2)O1)NCC1CCCCC1	/	/	.	/	/	/
CC1COc2c3ccccc3nn21 (stereo unspecified)	.	.	/	.	.	.
O=C(c1ccc(Oc2ccccc2)cc1)c1nc2c(n1O)CCCC2	.	.	.	.	1.2	.
Cc1c(C(=O)Nc2ccccc2N2CCN(C)CC2)oc2ccc(F)cc12	.	.	.	.	1.0	.
O=[N+]([O-])c1cccc(C2Nc3cccc4cccc(c34)N2)c1	.	.	/	.	.	.
O=C1/C(=C\c2cccnc2)CCc2ccccc21	.	.	.	.	.	12
CCCC#Cc1cnc2c(c1)C(=O)N([C@H](C)CO)C[C@H](C)[C@@H](CN(C)C(=O)c1ccccc1)O2	/	/	.	/	/	/
CCCN(C)C[C@H]1OCCCC[C@@H](C)Oc2ccc(NS(=O)(=O)c3cn(C)cn3)cc2C(=O)N([C@H](C)CO)C[C@@H]1C	/	/	.	/	/	/
Cc1ccc(NC(=S)NC(=O)c2ccc(-c3ccc(Cl)cc3)o2)c(O)c1	.	.	/	.	2.5	.
CCNC(=S)Nc1ccc(NC(=O)c2ccccc2O)cc1	.	.	.	.	1.6	.
